In experiment [1] the target is T1, Serine/threonine-protein kinase haspin (Homo sapiens) (UniProt Q8TF76).
T1 sequence (whole entry): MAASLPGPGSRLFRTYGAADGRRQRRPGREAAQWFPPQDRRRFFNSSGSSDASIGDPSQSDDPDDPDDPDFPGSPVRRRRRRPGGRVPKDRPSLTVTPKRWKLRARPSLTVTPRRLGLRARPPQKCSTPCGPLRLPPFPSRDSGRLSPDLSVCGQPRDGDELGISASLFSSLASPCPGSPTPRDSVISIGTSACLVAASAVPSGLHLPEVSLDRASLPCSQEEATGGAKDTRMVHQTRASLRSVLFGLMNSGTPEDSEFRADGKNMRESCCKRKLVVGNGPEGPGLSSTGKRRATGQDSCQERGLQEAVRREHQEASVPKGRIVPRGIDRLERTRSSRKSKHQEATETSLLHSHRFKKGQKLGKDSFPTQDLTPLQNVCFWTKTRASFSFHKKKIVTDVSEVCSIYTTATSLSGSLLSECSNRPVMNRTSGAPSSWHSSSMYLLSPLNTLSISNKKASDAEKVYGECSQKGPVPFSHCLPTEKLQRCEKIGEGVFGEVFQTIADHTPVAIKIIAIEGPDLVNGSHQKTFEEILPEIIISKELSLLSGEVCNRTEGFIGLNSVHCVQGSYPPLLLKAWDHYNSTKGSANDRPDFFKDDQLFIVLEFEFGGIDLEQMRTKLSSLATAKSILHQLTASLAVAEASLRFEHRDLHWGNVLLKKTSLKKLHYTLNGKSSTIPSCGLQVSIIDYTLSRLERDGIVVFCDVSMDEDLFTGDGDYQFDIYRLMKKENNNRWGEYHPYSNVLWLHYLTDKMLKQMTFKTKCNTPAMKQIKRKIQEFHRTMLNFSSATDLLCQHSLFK
As to conditions: at 10 µM; call rule not given here.

In experiment [2] the target is Tyrosine-protein kinase HCK (Homo sapiens) (UniProt P08631). As to conditions: at 10 µM.
Experiment [3] concerns the target Insulin-like growth factor 1 receptor (Homo sapiens) (UniProt P08069). As to conditions: at 1 µM.
Experiment [4] has the same target. As to conditions: at 10 µM.
For experiment [5], the target named is T2, Protein kinase C zeta type (Homo sapiens) (UniProt Q05513).
T2 sequence (whole entry): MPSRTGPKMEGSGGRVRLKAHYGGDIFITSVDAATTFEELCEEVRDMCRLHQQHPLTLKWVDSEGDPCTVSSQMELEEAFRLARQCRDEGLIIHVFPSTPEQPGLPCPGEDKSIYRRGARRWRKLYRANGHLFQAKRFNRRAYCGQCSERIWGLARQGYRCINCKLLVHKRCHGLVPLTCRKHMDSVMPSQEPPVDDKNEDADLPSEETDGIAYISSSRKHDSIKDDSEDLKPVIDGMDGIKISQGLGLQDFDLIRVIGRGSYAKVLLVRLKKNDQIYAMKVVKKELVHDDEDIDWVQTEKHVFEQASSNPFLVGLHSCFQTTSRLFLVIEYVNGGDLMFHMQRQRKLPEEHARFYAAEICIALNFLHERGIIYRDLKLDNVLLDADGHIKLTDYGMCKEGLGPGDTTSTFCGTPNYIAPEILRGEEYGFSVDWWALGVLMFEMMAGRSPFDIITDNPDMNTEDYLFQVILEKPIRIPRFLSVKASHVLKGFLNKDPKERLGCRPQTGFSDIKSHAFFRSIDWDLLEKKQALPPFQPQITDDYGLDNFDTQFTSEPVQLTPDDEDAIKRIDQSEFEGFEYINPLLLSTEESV
Conditions: at 10 µM.

For experiment [6], the target named is Protein kinase C eta type (Homo sapiens) (UniProt P24723). Conditions: at 1 µM.
Experiment [7] shares this target. As to conditions: at 10 µM.
For experiment [8], the target named is T3, Serine/threonine-protein kinase D1 (Homo sapiens) (UniProt Q15139).
T3 sequence (whole entry): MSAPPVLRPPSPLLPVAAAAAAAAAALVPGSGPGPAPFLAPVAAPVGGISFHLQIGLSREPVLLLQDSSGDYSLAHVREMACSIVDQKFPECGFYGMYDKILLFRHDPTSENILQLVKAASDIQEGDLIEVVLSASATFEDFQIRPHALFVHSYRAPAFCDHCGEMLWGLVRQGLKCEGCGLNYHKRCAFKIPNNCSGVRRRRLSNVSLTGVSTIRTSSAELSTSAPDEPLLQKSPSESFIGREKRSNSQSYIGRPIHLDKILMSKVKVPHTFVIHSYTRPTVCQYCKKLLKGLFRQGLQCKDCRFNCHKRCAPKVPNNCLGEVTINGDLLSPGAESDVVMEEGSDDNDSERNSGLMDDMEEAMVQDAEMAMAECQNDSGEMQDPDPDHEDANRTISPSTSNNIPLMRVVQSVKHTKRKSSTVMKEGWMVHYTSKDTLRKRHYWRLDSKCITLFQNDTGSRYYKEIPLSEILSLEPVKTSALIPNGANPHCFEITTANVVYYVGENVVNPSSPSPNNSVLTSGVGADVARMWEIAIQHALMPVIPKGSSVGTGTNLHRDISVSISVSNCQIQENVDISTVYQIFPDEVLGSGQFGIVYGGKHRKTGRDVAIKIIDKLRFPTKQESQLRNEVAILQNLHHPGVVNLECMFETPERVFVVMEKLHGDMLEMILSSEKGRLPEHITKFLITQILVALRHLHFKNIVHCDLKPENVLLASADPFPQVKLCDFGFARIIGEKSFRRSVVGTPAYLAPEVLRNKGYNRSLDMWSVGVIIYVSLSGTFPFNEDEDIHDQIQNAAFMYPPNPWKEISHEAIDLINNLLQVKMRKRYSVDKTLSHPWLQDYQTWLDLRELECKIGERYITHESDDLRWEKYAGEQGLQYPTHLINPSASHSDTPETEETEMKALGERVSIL
Conditions: at 1 µM.

For experiment [9], the target named is T3, Serine/threonine-protein kinase D1 (Homo sapiens). Conditions: at 10 µM.
Experiment [10] concerns the target Homeodomain-interacting protein kinase 2 (Homo sapiens) (UniProt Q9H2X6). As to conditions: at 10 µM.
The target in experiment [11] is T1, Serine/threonine-protein kinase haspin (Homo sapiens). As to conditions: at 1 µM.
In experiment [12] the target is Tyrosine-protein kinase HCK (Homo sapiens) (UniProt P08631). Conditions: at 1 µM.
Experiment [13] deals with Homeodomain-interacting protein kinase 3 (Homo sapiens) (UniProt Q9H422). Conditions: at 1 µM.
Experiment [14] has the same target. Conditions: at 10 µM.
In experiment [15] the target is Tyrosine-protein kinase HCK (Homo sapiens) (UniProt P08631). Conditions: at 1 µM. The source holds these as a separate data set.
The target is the same in experiment [16]. Conditions: at 10 µM. This is another data set of the same source.
The target of experiment [17] is Protein kinase C theta type (Homo sapiens) (UniProt Q04759). Conditions: at 1 µM.
For experiment [18] the target is unchanged. Conditions: at 10 µM.
For experiment [19], the target named is T4, Protein kinase C iota type (Homo sapiens) (UniProt P41743).
T4 sequence (whole entry): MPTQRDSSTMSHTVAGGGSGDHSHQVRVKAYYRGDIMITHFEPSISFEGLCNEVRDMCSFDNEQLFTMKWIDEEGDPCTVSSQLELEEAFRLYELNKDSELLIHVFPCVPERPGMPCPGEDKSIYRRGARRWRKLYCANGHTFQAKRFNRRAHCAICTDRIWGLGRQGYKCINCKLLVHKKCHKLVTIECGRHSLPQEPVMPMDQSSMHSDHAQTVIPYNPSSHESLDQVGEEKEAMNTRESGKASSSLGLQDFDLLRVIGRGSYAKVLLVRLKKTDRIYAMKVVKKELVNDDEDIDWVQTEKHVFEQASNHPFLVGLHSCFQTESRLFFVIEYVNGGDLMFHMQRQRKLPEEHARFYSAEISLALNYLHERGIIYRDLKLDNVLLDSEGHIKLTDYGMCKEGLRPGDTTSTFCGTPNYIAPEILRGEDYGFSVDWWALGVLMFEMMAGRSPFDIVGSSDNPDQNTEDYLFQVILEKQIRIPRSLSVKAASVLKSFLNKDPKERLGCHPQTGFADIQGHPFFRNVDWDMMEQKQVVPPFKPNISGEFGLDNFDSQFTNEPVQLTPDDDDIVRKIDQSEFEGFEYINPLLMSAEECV
As to conditions: at 1 µM.

Experiment [20] has as its target T4, Protein kinase C iota type (Homo sapiens). Conditions: at 10 µM.

Sequence of Insulin-like growth factor 1 receptor (Homo sapiens) (P08069 31-736 limits assumed): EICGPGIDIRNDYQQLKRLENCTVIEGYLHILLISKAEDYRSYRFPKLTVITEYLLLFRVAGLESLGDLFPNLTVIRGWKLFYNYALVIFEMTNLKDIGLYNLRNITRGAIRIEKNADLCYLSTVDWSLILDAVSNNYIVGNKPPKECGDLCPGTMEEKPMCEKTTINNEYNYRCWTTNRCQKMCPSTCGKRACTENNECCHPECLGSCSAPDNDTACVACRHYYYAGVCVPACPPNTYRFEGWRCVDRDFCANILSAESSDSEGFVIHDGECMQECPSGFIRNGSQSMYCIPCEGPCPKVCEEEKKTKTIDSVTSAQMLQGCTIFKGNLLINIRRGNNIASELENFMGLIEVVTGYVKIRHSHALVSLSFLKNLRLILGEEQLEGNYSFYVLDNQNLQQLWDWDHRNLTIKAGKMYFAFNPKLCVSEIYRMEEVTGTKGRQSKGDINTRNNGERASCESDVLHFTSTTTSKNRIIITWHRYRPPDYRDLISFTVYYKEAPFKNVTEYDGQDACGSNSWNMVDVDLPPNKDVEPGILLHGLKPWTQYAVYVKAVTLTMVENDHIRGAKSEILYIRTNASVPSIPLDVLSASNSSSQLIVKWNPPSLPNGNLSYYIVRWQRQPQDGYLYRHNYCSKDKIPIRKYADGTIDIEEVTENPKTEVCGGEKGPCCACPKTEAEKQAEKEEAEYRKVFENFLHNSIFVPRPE
Sequence of Insulin-like growth factor 1 receptor (Homo sapiens) (P08069 741-1367 limits assumed): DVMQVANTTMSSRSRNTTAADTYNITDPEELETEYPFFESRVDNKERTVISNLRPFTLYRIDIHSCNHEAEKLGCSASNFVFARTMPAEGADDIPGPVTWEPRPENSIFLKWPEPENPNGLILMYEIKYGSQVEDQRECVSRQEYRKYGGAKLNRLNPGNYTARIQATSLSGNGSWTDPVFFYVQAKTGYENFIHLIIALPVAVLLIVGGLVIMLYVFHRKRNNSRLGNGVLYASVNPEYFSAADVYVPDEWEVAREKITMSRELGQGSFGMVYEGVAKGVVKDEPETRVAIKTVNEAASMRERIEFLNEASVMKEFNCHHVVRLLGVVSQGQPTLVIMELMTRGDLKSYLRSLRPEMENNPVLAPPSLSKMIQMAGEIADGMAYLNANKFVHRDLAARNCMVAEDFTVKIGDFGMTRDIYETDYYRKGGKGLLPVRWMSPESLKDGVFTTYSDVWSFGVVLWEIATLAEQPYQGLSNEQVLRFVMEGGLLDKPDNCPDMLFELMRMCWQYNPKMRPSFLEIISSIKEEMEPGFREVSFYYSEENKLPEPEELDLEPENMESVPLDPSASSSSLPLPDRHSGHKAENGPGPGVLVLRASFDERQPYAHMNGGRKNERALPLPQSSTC
Sequence of Homeodomain-interacting protein kinase 2 (Homo sapiens) (Q9H2X6 whole entry, looked up): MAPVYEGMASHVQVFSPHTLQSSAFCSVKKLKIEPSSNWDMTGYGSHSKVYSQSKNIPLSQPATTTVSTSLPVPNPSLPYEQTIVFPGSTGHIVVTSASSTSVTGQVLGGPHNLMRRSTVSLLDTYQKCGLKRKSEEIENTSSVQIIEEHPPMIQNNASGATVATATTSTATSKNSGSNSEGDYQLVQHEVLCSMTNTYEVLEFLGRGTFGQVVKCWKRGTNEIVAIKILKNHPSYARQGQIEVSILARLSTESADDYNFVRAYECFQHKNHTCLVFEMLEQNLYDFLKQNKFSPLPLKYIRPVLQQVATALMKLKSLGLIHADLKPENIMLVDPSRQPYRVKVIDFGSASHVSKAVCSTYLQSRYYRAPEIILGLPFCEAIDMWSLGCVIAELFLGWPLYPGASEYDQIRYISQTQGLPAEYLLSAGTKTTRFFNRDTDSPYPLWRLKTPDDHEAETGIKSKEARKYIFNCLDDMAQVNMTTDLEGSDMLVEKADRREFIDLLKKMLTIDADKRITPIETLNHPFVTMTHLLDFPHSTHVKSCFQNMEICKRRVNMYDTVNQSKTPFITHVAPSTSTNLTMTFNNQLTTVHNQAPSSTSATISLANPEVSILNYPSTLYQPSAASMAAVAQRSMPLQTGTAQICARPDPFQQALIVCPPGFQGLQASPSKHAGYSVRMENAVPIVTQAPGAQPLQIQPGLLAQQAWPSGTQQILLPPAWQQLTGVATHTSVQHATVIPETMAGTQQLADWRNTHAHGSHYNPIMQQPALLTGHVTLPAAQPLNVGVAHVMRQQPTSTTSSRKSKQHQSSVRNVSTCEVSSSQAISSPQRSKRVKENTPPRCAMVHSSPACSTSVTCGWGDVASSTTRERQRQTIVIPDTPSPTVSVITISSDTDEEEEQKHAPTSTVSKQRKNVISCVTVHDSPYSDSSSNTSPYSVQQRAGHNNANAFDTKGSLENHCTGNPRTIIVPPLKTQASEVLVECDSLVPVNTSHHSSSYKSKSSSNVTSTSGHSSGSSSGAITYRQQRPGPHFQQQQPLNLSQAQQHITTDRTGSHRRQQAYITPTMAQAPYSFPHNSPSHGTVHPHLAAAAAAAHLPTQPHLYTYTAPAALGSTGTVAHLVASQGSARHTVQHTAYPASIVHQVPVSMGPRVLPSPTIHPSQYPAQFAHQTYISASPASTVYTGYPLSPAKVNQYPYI
Sequence of Protein kinase C theta type (Homo sapiens) (Q04759 whole entry, looked up): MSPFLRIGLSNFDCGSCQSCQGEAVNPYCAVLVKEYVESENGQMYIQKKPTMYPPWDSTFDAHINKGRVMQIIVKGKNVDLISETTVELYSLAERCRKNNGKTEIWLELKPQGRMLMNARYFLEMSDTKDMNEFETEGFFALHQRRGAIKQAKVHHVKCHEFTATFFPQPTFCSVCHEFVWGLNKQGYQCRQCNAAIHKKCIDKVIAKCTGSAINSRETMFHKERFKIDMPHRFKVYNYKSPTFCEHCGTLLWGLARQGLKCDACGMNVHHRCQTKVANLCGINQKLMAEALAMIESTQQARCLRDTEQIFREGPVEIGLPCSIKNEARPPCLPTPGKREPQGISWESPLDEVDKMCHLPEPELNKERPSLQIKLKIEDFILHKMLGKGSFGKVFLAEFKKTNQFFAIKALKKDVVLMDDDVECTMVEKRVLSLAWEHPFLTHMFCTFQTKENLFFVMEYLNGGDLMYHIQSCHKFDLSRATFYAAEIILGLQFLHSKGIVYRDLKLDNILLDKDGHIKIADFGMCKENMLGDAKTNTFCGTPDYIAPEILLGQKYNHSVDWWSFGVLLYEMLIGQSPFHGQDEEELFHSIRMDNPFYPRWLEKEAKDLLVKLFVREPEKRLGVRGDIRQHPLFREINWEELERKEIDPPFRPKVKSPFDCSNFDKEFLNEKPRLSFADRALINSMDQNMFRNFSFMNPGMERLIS
Sequence of Tyrosine-protein kinase HCK (Homo sapiens) (P08631 2-526 limits assumed): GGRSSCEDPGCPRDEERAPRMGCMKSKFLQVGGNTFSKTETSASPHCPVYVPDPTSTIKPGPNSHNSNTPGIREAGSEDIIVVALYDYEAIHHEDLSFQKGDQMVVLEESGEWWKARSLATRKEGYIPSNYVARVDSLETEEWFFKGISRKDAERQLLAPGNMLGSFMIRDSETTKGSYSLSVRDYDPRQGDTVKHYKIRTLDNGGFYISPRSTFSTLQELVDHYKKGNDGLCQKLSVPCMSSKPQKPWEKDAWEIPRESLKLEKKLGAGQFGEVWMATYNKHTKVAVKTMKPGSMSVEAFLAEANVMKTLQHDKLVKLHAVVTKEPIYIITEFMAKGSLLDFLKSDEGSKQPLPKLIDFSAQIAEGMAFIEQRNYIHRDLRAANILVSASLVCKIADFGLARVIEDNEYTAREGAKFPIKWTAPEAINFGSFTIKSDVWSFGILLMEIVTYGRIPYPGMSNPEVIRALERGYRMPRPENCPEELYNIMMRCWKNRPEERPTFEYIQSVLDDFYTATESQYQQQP
Sequence of Homeodomain-interacting protein kinase 3 (Homo sapiens) (Q9H422 whole entry, looked up): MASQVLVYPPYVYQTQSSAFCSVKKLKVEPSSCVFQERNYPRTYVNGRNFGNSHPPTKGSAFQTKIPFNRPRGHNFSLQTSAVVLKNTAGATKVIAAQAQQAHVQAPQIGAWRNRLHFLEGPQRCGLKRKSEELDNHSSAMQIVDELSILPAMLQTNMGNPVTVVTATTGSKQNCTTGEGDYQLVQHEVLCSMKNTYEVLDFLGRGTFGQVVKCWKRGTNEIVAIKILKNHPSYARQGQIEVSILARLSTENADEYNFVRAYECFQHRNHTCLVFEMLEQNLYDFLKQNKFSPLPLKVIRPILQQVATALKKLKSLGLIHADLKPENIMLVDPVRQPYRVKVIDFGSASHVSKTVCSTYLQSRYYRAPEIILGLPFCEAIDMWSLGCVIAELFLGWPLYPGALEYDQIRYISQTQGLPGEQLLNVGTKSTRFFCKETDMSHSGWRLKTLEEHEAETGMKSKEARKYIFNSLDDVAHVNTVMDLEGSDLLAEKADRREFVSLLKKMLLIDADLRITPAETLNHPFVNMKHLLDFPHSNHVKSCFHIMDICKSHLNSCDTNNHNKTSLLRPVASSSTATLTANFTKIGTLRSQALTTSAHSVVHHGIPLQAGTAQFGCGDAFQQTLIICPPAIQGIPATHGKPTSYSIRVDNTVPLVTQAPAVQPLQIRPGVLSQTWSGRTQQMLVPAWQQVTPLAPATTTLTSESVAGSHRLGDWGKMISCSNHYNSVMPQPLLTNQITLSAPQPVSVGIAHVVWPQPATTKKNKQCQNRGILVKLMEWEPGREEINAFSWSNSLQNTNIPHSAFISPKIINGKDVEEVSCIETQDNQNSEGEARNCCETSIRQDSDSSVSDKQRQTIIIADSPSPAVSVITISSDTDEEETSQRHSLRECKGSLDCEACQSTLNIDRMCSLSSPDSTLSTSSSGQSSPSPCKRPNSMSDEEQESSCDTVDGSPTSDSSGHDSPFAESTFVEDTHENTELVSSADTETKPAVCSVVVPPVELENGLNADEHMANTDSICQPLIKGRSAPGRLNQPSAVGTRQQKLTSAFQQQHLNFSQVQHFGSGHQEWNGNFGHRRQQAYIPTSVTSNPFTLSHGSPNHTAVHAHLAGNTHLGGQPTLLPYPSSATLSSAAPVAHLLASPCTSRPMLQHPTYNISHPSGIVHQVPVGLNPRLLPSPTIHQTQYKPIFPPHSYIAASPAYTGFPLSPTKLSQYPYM

Turning to `O=C1c2ccccc2-c2nc3nnnn3nc21`, the residual activity was determined as 74% in experiment [1]; 76% in experiment [2]; 129% in [3]; 83% in [4]; 108% in experiment [5]; 117% in experiment [6]. Besides, the residual activity in experiment [7] worked out at 83%; in experiment [8], 104%; in experiment [9], 106%.

For the compound `N/C(=N\[N+](=O)[O-])N/N=C\c1ccc(-c2cccc([N+](=O)[O-])c2)o1`, the residual activity in experiment [10] was 83%; in [11] it was 97%; in [1], 80%; in experiment [12], 70%; in [2] it was 49%; in [4], 76%. Also, the residual activity in experiment [5] is 98%; in experiment [6], 84%; in [7] it was 83%.

For `CCn1cnc2c(Nc3cccc(Cl)c3)nc(N[C@@H]3CCCC[C@@H]3N)nc21`, the residual activity in experiment [10] was 47%; in experiment [13], 99%; in experiment [14] it was 80%; in experiment [11], 48%; in experiment [1], 3%; in experiment [12] it was 24%. Moreover, the residual activity in experiment [2] was found to be 4%; in experiment [15], 24%; in experiment [16] it was 4%; in experiment [3] it was 95%; in [4], 123%; in experiment [6] it was 93%. In addition, the residual activity in experiment [7] was 80%; in experiment [17] it was 71%; in experiment [18], 23%; in experiment [8], 97%; in experiment [9] it was 61%.

As to `COc1ccc2c(c1)/C(=C/c1cnc[nH]1)C(=O)N2`, the residual activity was found to be 49% in [14]; 37% in experiment [11]; 13% in experiment [1]; 71% in experiment [12]; 33% in experiment [2]; 49% in experiment [16]. Moreover, the residual activity in experiment [4] worked out at 128%.

On to `COc1ccc2c(c[n+](C)c3c4cc5c(cc4ccc23)OCO5)c1OC`, for which the residual activity was determined as 86% in [10]; 69% in [1]; 92% in experiment [12]; 60% in [2]; 95% in [15]; 92% in experiment [16]. In addition, the residual activity was 138% in experiment [3]; 131% in [4]; 75% in [5]; 90% in experiment [17]; 66% in experiment [18]; 98% (inactive) in experiment [19]. Further, the residual activity was 81% in experiment [20], 110% in experiment [8] and 61% in experiment [9].

Regarding `O=[N+]([O-])/C=C/c1ccc2c(c1)OCO2`, the residual activity was determined as 101% in experiment [13]; 99% in [14]; 128% in experiment [11]; 115% in experiment [1]; 85% in [12]; 73% in experiment [2]. Besides, the residual activity was found to be 94% in experiment [16]; 131% in experiment [3]; 121% in [4]; 114% in experiment [5]; 100% in experiment [6]; 72% in experiment [7]. In addition, the residual activity is 95% in [17]; 93% in [18]; 93% (inactive) in [19]; 76% in [20]; 91% in experiment [8]; 88% in experiment [9].

Regarding `COC(=O)[C@@]1(O)C[C@H]2O[C@]1(C)n1c3ccccc3c3c4c(c5c6ccccc6n2c5c31)C(=O)NC4`, the residual activity is -1% in [10]; 54% in experiment [13]; -4% in [14]; 8% in experiment [11]; 5% in [1]; 3% in [12]. Further, the residual activity in experiment [2] was determined as 1%; in experiment [15], 1%; in experiment [16] it was 4%; in experiment [3], 77%; in [4], 14%; in experiment [5], 8%. The residual activity in experiment [6] is 36%; in experiment [7], 7%; in experiment [17], 10%; in experiment [18], 5%; in experiment [19] it was 107% (inactive); in experiment [20], 69%. For the same compound, the residual activity in experiment [8] was determined as 1%; in [9], 0%.

Take `COc1cc2ncnc(Nc3ccc(OCc4ccccc4)cc3)c2cc1OC`: the residual activity was 84% in experiment [10]; 100% in [13]; 96% in experiment [14]; 77% in experiment [11]; 45% in [1]; 35% in experiment [12]. For the same compound, the residual activity was 19% in experiment [2]; 90% in experiment [15]; 83% in experiment [16]; 120% in experiment [3]; 129% in [4]; 108% in experiment [5]. Moreover, the residual activity is 109% in experiment [6]; 97% in [7]; 124% in [17]; 114% in experiment [18]; 95% (inactive) in experiment [19]; 68% in experiment [20]. For the same compound, the residual activity in experiment [8] amounted to 93%; in experiment [9] it was 113%.

As to `O=c1[nH]c2ccccc2n1C1CCN(Cc2ccc(-c3nc4cc5[nH]cnc5cc4nc3-c3ccccc3)cc2)CC1`, the residual activity came to 64% in experiment [10]; 97% in [13]; 91% in experiment [14]; 76% in [11]; 49% in [1]; 91% in [12]. The residual activity is 42% in experiment [2]; 102% in experiment [15]; 91% in experiment [16]; 125% in [3]; 39% in [4]; 97% in [5]. For the same compound, the residual activity was 120% in experiment [6]; 83% in experiment [7]; 104% in experiment [17]; 109% in [18]; 87% (inactive) in experiment [19]; 90% in experiment [20]. Besides, the results for the residual activity in [8] and in experiment [9] were 96% and 97%, respectively.

One may read the residual activity as the signal under treatment as a percentage of the control signal.

The values above are taken from ChEMBL document CHEMBL2218924, “A broad activity screen in support of a chemogenomic map for kinase signalling research and drug discovery” (Biochem J, 2013).
